# Source: PubChem BioAssay (NCATS)
# Values joined by “and” are separate entries in the source; they are usually repeats but may differ in a detail not shown here. Equal values may be shown once. Results filed as inconclusive are left out. Entries that show only a call come without a potency. Values without a mark were called inactive. Active and inactive are the calls of the source. Calls come from the whole dose curve; as a rule, active = well fitted curve in the direction sought with a large enough effect; inconclusive = small, poorly fitted or top-dose-only effect, or another doubt; inactive = no such curve, though single readings can be large; an effect the other way counts as inactive or inconclusive. Where a SMILES comes first, the peptide text is derived from it. The star is where a group is joined. AFC = O=c1cc(C(F)(F)F)c2ccc(N*)cc2o1
# Assays:
# KB-3-1 = assay: Cytotoxic Profiling of Annotated Libraries Using Quantitative High-Throughput Screening (AID 1296008); settings: Five cell lines viability, CellTiter-Glo ATP luminescence, 48-72 h; max response: hits give low values; note: nearly all actives have a fitted effect of over 60% in size; note: potency is the fitted concentration of half-maximal effect
# Method in brief: (§1)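 Compounds were pin-transferred onto cells and incubated 48 or 72 hr at 37 degree Celsius, 95% humidity. CellTiter-Glo was added, plates sat 10 min at room temperature, then ATP-coupled luminescence was imaged as the viability read-out.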
# NIH3T3 = assay: as above; settings: Five cell lines viability, CellTiter-Glo ATP luminescence, 48-72 h; max response: hits give low values
# Method in brief: as §1
# HEK293T [1] = assay: qHTS assay to identify novel small-molecules to repurpose for Merkel cell carcinoma treatment (AID 1296009); settings: MCC and control cell lines, CellTiter-Glo viability, 72 h; series mostly up to 44.8 µM; note: nearly all actives have a fitted effect of over 60% in size
# Method in brief: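 Viability readout: ATP luminescence (CellTiter-Glo) after 72 hr drug exposure at 37 degree celsius. Dose-response format was 8 points for NPC and 11 points for MIPE; data normalized to in-plate controls.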
# C33A = assay: Primary qHTS to identify gynecologic anti-cancer compounds using libraries of approved drugs and bioactive compounds (AID 1345084); settings: Gynecologic cancer cell panel viability, ATPlite luminescence, 48 h; series mostly up to 57.5 µM; note: nearly all actives have a fitted effect of over 55% in size; note: potency is the fitted concentration of half-maximal effect
# Method in brief: (§2)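 Cells, 1,000 per well, were allowed to settle for 16 h at 37 C before compound addition. Five concentrations were tested for 48 h, and viability was read by ATPlite luminescence after 15 min at room temperature.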
# CAOV3 = assay: as above; settings: Gynecologic cancer cell panel viability, ATPlite luminescence, 48 h; series mostly up to 57.5 µM
# Method in brief: as §2
# CASKI = assay: as above; settings: Gynecologic cancer cell panel viability, ATPlite luminescence, 48 h; series mostly up to 57.5 µM
# Method in brief: as §2
# Es-2 = assay: as above; settings: Gynecologic cancer cell panel viability, ATPlite luminescence, 48 h; series mostly up to 57.5 µM
# Method in brief: as §2
# HeLa = assay: as above; settings: Gynecologic cancer cell panel viability, ATPlite luminescence, 48 h; series mostly up to 57.5 µM
# Method in brief: as §2
# Hek293T [2] = assay: as above; settings: Gynecologic cancer cell panel viability, ATPlite luminescence, 48 h, control line for the selectivity index; series mostly up to 57.5 µM
# Method in brief: as §2
# JEG-3 = assay: as above; settings: Gynecologic cancer cell panel viability, ATPlite luminescence, 48 h; series mostly up to 57.5 µM
# Method in brief: as §2
# OV90 = assay: as above; settings: Gynecologic cancer cell panel viability, ATPlite luminescence, 48 h; series mostly up to 57.5 µM
# Method in brief: as §2
# PA-1 = assay: as above; settings: Gynecologic cancer cell panel viability, ATPlite luminescence, 48 h; series mostly up to 57.5 µM
# Method in brief: as §2
structure (smiles),measurement,setting,value
O=C(OCC12OC1C=CC(OC(=O)c1ccccc1)C2O)c1ccccc1 (stereo unspecified),max response,KB-3-1,9.03%
same,max response,NIH3T3,-13.1%
same,Potency,HEK293T [1],inactive
same,Potency,C33A,inactive
same,Potency,CAOV3,inactive
same,Potency,CASKI,inactive
same,Potency,Es-2,inactive
same,Potency,HeLa,inactive
same,Potency,Hek293T [2],inactive
same,Potency,JEG-3,inactive
same,Potency,OV90,inactive
same,Potency,PA-1,inactive
CC(=O)N[C@@H](CC(C)C)C(=O)N[C@@H](CCC(=O)O)C(=O)N[C@@H](CCC(=O)O)C(=O)N[C@@H](CC(=O)O)C(=O)Nc1ccc2c(C(F)(F)F)cc(=O)oc2c1 (Ac-LEED-{AFC}),max response,KB-3-1,0.179%
same,max response,NIH3T3,1.1%
same,Potency,HEK293T [1],inactive
same,Potency,C33A,inactive
same,Potency,CAOV3,inactive
same,Potency,CASKI,inactive
same,Potency,Es-2,inactive
same,Potency,HeLa,inactive
same,Potency,Hek293T [2],inactive
same,Potency,JEG-3,inactive
same,Potency,OV90,inactive
same,Potency,PA-1,inactive
C/C=C(/C)C(=O)O[C@H]1C=C(C)C[C@H](OC(=O)c2ccc(O)cc2)C2[C@](O)(C(C)C)CC[C@@]21C (stereo partly specified),outcome,KB-3-1,inactive
same,max response,NIH3T3,-3.12%
same,Potency,HEK293T [1],inactive
same,Potency,C33A,inactive
same,Potency,CAOV3,inactive
same,Potency,CASKI,inactive
same,Potency,Es-2,inactive
same,Potency,HeLa,inactive
same,Potency,Hek293T [2],inactive
same,Potency,JEG-3,inactive
same,Potency,OV90,inactive
same,Potency,PA-1,inactive
O=C(/C=C/c1ccc(O)cc1)O[C@H]1[C@@H]2C=CO[C@@H](O[C@@H]3O[C@H](CO)[C@@H](O)[C@H](O)[C@H]3O)[C@@H]2[C@@]2(CO)O[C@@H]12,outcome,KB-3-1,inactive
same,max response,NIH3T3,0.736%
same,Potency,HEK293T [1],inactive
same,Potency,C33A,inactive
same,Potency,CAOV3,inactive
same,Potency,CASKI,inactive
same,Potency,Es-2,inactive
same,Potency,HeLa,inactive
same,Potency,Hek293T [2],inactive
same,Potency,JEG-3,inactive
same,Potency,OV90,inactive
same,Potency,PA-1,inactive
OCc1ccccc1O[C@@H]1O[C@H](CO)[C@@H](O)[C@H](O)[C@H]1O,max response,KB-3-1,6.41%
same,max response,NIH3T3,-2.31%
same,Potency,HEK293T [1],inactive
same,Potency,C33A,inactive
same,Potency,CAOV3,inactive
same,Potency,CASKI,inactive
same,Potency,Es-2,inactive
same,Potency,HeLa,inactive
same,Potency,Hek293T [2],inactive
same,Potency,JEG-3,inactive
same,Potency,OV90,inactive
same,Potency,PA-1,inactive
O=C(O)c1n[nH]c2c1C[C@H]1C[C@@H]21,max response,KB-3-1,3.14%
same,max response,NIH3T3,-3.9%
same,Potency,HEK293T [1],inactive
same,Potency,C33A,inactive
same,Potency,CAOV3,inactive
same,Potency,CASKI,inactive
same,Potency,Es-2,inactive
same,Potency,HeLa,inactive
same,Potency,Hek293T [2],inactive
same,Potency,JEG-3,inactive
same,Potency,OV90,inactive
same,Potency,PA-1,inactive
C/C=C(\C)C(=O)O[C@H]1[C@@H](O[C@]2(COC(=O)CC(C)C)O[C@H](COC(=O)C(C)C)[C@@H](OC(C)=O)[C@@H]2O)O[C@H](COC(C)=O)[C@@H](O)[C@@H]1O,max response,KB-3-1,4.8%
same,max response,NIH3T3,0.154%
same,Potency,HEK293T [1],inactive
same,Potency,C33A,inactive
same,Potency,CAOV3,inactive
same,Potency,CASKI,inactive
same,Potency,Es-2,inactive
same,Potency,HeLa,inactive
same,Potency,Hek293T [2],inactive
same,Potency,JEG-3,inactive
same,Potency,OV90,inactive
same,Potency,PA-1,inactive
CC[C@H](C)/C=C(C)/C=C/C(=O)Cc1cc(O)c(C)c(O)c1C=O,max response,KB-3-1,7.23%
same,max response,NIH3T3,3.96%
same,Potency,HEK293T [1],inactive
same,Potency,C33A,inactive
same,Potency,CAOV3,inactive
same,Potency,CASKI,inactive
same,Potency,Es-2,inactive
same,Potency,HeLa,inactive
same,Potency,Hek293T [2],inactive
same,Potency,JEG-3,inactive
same,Potency,OV90,inactive
same,Potency,PA-1,inactive
CC1(C)O[C@]23C[C@H]1C[C@H](OC(=O)c1ccoc1)[C@]2(C)[C@@H](OC(=O)c1ccoc1)CCC3(C)O (stereo partly specified),max response,KB-3-1,7.96%
same,max response,NIH3T3,-0.102%
same,Potency,HEK293T [1],inactive
same,Potency,C33A,inactive
same,Potency,CAOV3,inactive
same,Potency,CASKI,inactive
same,Potency,Es-2,inactive
same,Potency,HeLa,inactive
same,Potency,Hek293T [2],inactive
same,Potency,JEG-3,inactive
same,Potency,OV90,inactive
same,Potency,PA-1,inactive
C[C@@H]1O[C@@H](O[C@H]2[C@H](O[C@H]3[C@H](O[C@H]4CC[C@@]5(CO)C(CC[C@]6(C)C5CC=C5C7CC(C)(C)C[C@@H](O)[C@]7(C)CC[C@]56C)C4(C)C)O[C@H](C(=O)O)[C@@H](O)[C@@H]3O)OC[C@@H](O)[C@@H]2O)[C@H](O)[C@H](O)[C@H]1O (stereo partly specified),max response,KB-3-1,5.01%
same,max response,NIH3T3,-0.118%
same,outcome,HEK293T [1],inactive [at 9.27 µM]
same,"activity change, negative = cytotoxicity",C33A,-1.54% [at 11.6 µM]
same,"activity change, negative = cytotoxicity",CAOV3,7.01% [at 11.6 µM]
same,"activity change, negative = cytotoxicity",CASKI,6.9% [at 11.6 µM]
same,"activity change, negative = cytotoxicity",Es-2,-4.17% [at 11.6 µM]
same,"activity change, negative = cytotoxicity",HeLa,-12.2% [at 11.6 µM]
same,"activity change, negative = cytotoxicity",Hek293T [2],-3.07% [at 11.6 µM]
same,"activity change, negative = cytotoxicity",JEG-3,-1.11% [at 11.6 µM]
same,"activity change, negative = cytotoxicity",OV90,-1.83% [at 11.6 µM]
same,"activity change, negative = cytotoxicity",PA-1,6.18% [at 11.6 µM]
CC(C)C(=O)c1cn(CC(=O)COc2ccc(Oc3ccccc3)cc2)c2ccc(C(=O)O)cc12,max response,KB-3-1,-0.497%
same,max response,NIH3T3,-1.24%
same,Potency,HEK293T [1],inactive
same,Potency,C33A,inactive
same,Potency,CAOV3,inactive
same,Potency,CASKI,inactive
same,Potency,Es-2,inactive
same,Potency,HeLa,inactive
same,Potency,Hek293T [2],inactive
same,Potency,JEG-3,inactive
same,Potency,OV90,inactive
same,Potency,PA-1,inactive
CCC(=O)O[C@]1(C(=O)CCl)[C@@H](C)C[C@H]2[C@@H]3C[C@H](F)C4=CC(=O)C=C[C@]4(C)[C@@]3(F)[C@@H](O)C[C@@]21C,max response,KB-3-1,-4.75% and -10.3%
same,max response,NIH3T3,1.57%
same,Potency,C33A,inactive
same,Potency,CASKI,inactive
same,Potency,Es-2,inactive
same,Potency,HeLa,inactive
same,Potency,Hek293T [2],inactive
same,Potency,JEG-3,inactive
same,Potency,OV90,inactive
same,Potency,PA-1,inactive
Nc1ccn([C@@H]2C(F)=C(CO)[C@@H](O)[C@H]2O)c(=O)n1,Potency,KB-3-1,9.2 µM (active)
same,Potency,NIH3T3,4.61 µM (active) and 3.71 µM (active)
same,Potency,C33A,inactive
same,Potency,CAOV3,inactive
same,Potency,CASKI,inactive
same,Potency,HeLa,inactive
same,Potency,JEG-3,inactive
same,Potency,OV90,inactive
same,Potency,PA-1,2.24 µM (active)
